{"source": "PubChem BioAssay AID624169", "about": "(The Scripps Research Institute Molecular Screening Center, 2012)", "note": "The campaign covered roughly 360,000 compounds. About 2,400 (0.67%) were called active. Many of the other results were omitted from the sample, so actives are more common in it than they were. Values without a mark were called inactive.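 How the source made its calls: active means activation above a run cutoff, the mean activation of all tested compounds plus 3 SD (cut at about 14% in these data); inactive means the rest.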"}
{"target": "5-hydroxytryptamine receptor 2A (Mus musculus) (UniProt P35363)", "sequence (P35363 whole entry, looked up)": "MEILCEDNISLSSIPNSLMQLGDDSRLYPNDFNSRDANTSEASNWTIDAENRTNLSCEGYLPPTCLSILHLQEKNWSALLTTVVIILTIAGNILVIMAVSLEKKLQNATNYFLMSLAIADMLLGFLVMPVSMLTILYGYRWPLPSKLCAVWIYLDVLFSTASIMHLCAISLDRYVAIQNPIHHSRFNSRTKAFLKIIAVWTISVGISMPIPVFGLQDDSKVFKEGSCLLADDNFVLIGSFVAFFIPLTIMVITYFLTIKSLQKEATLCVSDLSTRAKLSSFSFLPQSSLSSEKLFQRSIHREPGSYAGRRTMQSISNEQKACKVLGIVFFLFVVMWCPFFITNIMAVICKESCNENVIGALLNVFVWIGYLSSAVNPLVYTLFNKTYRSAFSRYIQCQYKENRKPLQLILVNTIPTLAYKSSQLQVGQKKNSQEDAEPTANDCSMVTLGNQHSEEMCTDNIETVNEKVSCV", "assay": "activation of mouse 5-HT2A receptor – cell-based, luminescence, primary screen (AID 624169);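 further: 0% = plate median of compound wells and 100% = 30 µM serotonin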", "conditions": "CHO-K1 mHTR2A beta-arrestin complementation, at 7.6 µM, active compounds read high, percent of 30 µM serotonin response"}
{"smiles": "COc1ccc2c(Cl)c(-c3nnco3)sc2c1", "activation": "15.6% (active)"}
{"smiles": "O=C1CCCc2c1[nH]c1ccc(Br)cc21", "activation": "1.31%"}
{"smiles": "Cc1ccc(OCc2nnc(NC(=O)OCC(C)C)s2)cc1", "activation": "-4.72%"}
{"smiles": "Cc1ccc(S(=O)(=O)N2CCN(Cc3cccc(C)c3O)CC2)cc1", "activation": "-3.27%"}
{"smiles": "CC1=NCCN1S(=O)(=O)c1cccc([N+](=O)[O-])c1", "activation": "-2.76%"}
{"smiles": "COc1cccc(OC)c1C(=O)N1CCN(Cc2ccccc2F)CC1", "activation": "2%"}
{"smiles": "O=C(CCS(=O)(=O)c1cccc2nsnc12)N1CCN(c2ccccc2F)CC1", "activation": "4.25%"}
{"smiles": "O=C(c1ccco1)N(Cc1nc2ccccc2c(=O)[nH]1)C1CCCC1", "activation": "3.03%"}
{"smiles": "CCCNS(=O)(=O)c1ccc(CCC(=O)N2CCCC2)cc1", "activation": "0.26%"}
{"smiles": "O=C(NCc1ccccc1)[C@@H]1CSC2c3ccccc3C(=O)N21", "note": "(stereo partly drawn)", "activation": "1.3%"}
{"smiles": "OC(COCCC12CC3CC(CC(C3)C1)C2)CN1CCCCC1", "note": "(stereo not drawn)", "activation": "-6.43%"}
{"smiles": "CCOC(=O)c1cc(-c2ccccc2C)n(Cc2cc(C)no2)n1", "activation": "22.5% (active)"}
{"smiles": "CCn1cc(-c2cc(C(=O)O)on2)c(C)n1", "activation": "0.66%"}
{"smiles": "Fc1ccc2[nH]c3c(N4CCSCC4)ncnc3c2c1", "activation": "16.4% (active)"}
{"smiles": "O=C(NCc1ccco1)c1cccn2c(=O)c3c4c(sc3nc12)CCCC4", "activation": "19.5% (active)"}
{"smiles": "CC(=O)C1=C(O)C(=O)N(c2ccc(S(N)(=O)=O)cc2)C1c1ccccc1F", "note": "(stereo not drawn)", "activation": "3.54%"}
{"smiles": "C/C(=N\\OCC(=O)Nc1ccc(Br)cc1)c1cccs1", "activation": "-2.57%"}
{"smiles": "CC(=O)c1ccc(NC(=O)C(C)OC(=O)c2ccc(NS(=O)(=O)c3ccc4[nH]c(=O)[nH]c4c3)cc2)cc1", "note": "(stereo not drawn)", "activation": "-1.56%"}
{"smiles": "CCCCN(C(=O)COc1ccc(NC(C)=O)cc1)C1CCS(=O)(=O)C1", "note": "(stereo not drawn)", "activation": "-2.25%"}
{"smiles": "Cc1ccc(C2(c3ccc(C)cc3)NC(=O)N(Cc3c(C)noc3C)C2=O)cc1", "activation": "-0.69%"}
{"smiles": "CNS(=O)(=O)c1cccc(C(=O)OCC(=O)N2c3ccccc3NC(=O)C2(C)C)c1", "activation": "-2.19%"}
{"smiles": "COC(=O)C[C@H]1C[C@@H]2c3cc(NC(=O)Nc4ccccc4)ccc3O[C@@H]2[C@@H](CO)O1", "activation": "2.06%"}
{"smiles": "COC(=O)c1ccc(S(=O)(=O)N2CCC(c3nc4ccccc4o3)CC2)cc1", "activation": "2.01%"}
{"smiles": "O=C(NNc1cc(Cl)cc(Cl)c1)c1c(F)cccc1Cl", "activation": "1.49%"}
{"smiles": "CS(=O)(=O)c1ccc2nc(NC(=O)C3CCCCC3)sc2c1", "activation": "14.9% (active)"}
{"smiles": "CCc1ccccc1NC(=O)CCOc1ccccc1", "activation": "1.35%"}
{"smiles": "Cc1cc(NC(=O)CSCc2ccccc2C)no1", "activation": "-1.07%"}
{"smiles": "Cc1cc(OCCCC(=O)NCCN2C(=O)S/C(=C\\c3cccnc3)C2=O)ccc1Cl", "activation": "8.37%"}
{"smiles": "Oc1ccc(CN2CCN(c3ncccn3)CC2)cc1", "activation": "30.1% (active)"}
{"smiles": "CCn1cc(C(=O)N2CC=C(c3ccccc3)CC2)c(=O)c2ccc(C)nc21", "activation": "-3.76%"}
{"smiles": "Cc1ccc(C(=O)Nc2ccccc2-c2ccccc2)cc1S(=O)(=O)Nc1ccccc1", "activation": "5.68%"}
{"smiles": "CCN(CC)CCn1cnc2c1c(=O)n(CCOC(=O)c1cc(OC)c(OC)c(OC)c1)c(=O)n2C", "activation": "-1.4%"}
{"smiles": "CCCC(=O)N=c1sc2cccc(F)c2n1C", "activation": "39.7% (active)"}
{"smiles": "Cn1nnnc1-c1cc(Cl)cc(Cl)c1", "activation": "2.61%"}
{"smiles": "Nc1c(N(CCO)C(=O)C2CCCCC2)c(=O)[nH]c(=O)n1Cc1ccccc1", "activation": "-0.82%"}
{"smiles": "O=C(NCc1ccccc1CN1CCCC1)C1CCN(S(=O)(=O)c2ccc(Cl)cc2)CC1", "activation": "-12.7%"}
{"smiles": "NCCCC[C@@H]1NC(=O)[C@H](CCC(=O)O)NC(=O)c2cc([N+](=O)[O-])cc(I)c2NCC[C@@H](C(N)=O)NC1=O", "activation": "-1.82%"}
{"smiles": "O=C(OCC(=O)N1CCN(C(=O)c2ccco2)CC1)c1c(Cl)cccc1Cl", "activation": "-3.04%"}
{"smiles": "CCn1nnc(NC(=O)c2c(OC)cccc2OC)n1", "activation": "-1.47%"}
{"smiles": "COc1ccc(NC(=O)COC(=O)c2ccncc2)c(OC)c1", "activation": "-1.11%"}
{"smiles": "COc1ccc(/C=N/Nc2ccccc2C(=O)O)cc1", "activation": "15.9% (active)"}
{"smiles": "CCOP(=O)(OCC)C(Nc1ccc([N+](=O)[O-])cc1)c1ccc(Cl)cc1", "note": "(stereo not drawn)", "activation": "-5.36%"}
{"smiles": "COc1ccc(N(C(=O)CNC(=O)c2ccco2)C(C(=O)NCC2CCCO2)c2ccccc2)cc1Cl", "note": "(stereo not drawn)", "activation": "-3.88%"}
{"smiles": "O=C(NCc1ccco1)/C(=C/c1ccco1)NC(=O)c1ccccc1", "activation": "2.71%"}
{"smiles": "Brc1cc(Br)c(Oc2cc(Br)c(Br)cc2Br)cc1Br", "activation": "4.05%"}
{"smiles": "CC1(Cc2ccccc2C#N)C(=O)Nc2ccc(-c3ccc4[nH]ccc4c3)cc21", "note": "(stereo not drawn)", "activation": "-1.29%"}
{"smiles": "COc1cc(NC(=O)C2CCN(c3cnccn3)CC2)cc(OC)c1", "activation": "-2.92%"}
{"smiles": "Cc1ccc2c(c1)NCC(C(=O)NC1CCC(C)CC1)O2", "note": "(stereo not drawn)", "activation": "16.6% (active)"}
{"smiles": "COc1ccc(C(C)(C)C)cc1NC(=O)CCN1C(=O)C2CCCCC2C1=O", "note": "(stereo not drawn)", "activation": "-4.43%"}
{"smiles": "COc1ccc(NS(=O)(=O)c2cc(NC(=O)CC(=O)c3ccc([N+](=O)[O-])cc3)ccc2C)cc1", "activation": "-2.57%"}
{"smiles": "CCc1ccc(CN(C)C(=O)C2CCC(=O)N(Cc3cccc(OC)c3)C2)nc1", "note": "(stereo not drawn)", "activation": "6.04%"}
{"smiles": "Cc1ccc(CN2CCN(c3ncccn3)CC2)c(C)c1", "activation": "25.6% (active)"}
{"smiles": "CC(=O)Nc1cc(-c2ccccc2F)cn2c(-c3cccc(C(F)(F)F)c3)cnc12", "activation": "1.96%"}
{"smiles": "COc1ccc(OC)c(C(O)c2ncc(-c3cccc(C(F)(F)F)c3)[nH]2)c1", "note": "(stereo not drawn)", "activation": "-2.32%"}
{"smiles": "O=C(COC(=O)/C=C/c1cccc(Cl)c1)NCCc1ccccc1", "activation": "-2.95%"}
{"smiles": "CN[C@H]1C[C@H]2c3cc(Oc4ccccc4C)ccc3CCN2C(=O)[C@H]1[C@H](C)O", "activation": "0.5%"}
{"smiles": "COc1ccccc1Nc1nnc(SC(C)C(=O)NC2CC2)s1", "note": "(stereo not drawn)", "activation": "14.8% (active)"}
{"smiles": "CC(=O)Nc1ccc(C(=O)N(C2=NC(C)CS2)c2ccc(Cl)cc2)cc1", "note": "(stereo not drawn)", "activation": "-3.34%"}
{"smiles": "O=S(=O)(Nc1cccc(-c2ccc(N3CCOCC3)nn2)c1)c1ccc(Cl)c(Cl)c1", "activation": "-3.29%"}
{"smiles": "CN(c1ccc(O)cc1)c1nc(-c2cccnc2)cs1", "activation": "-2.76%"}
{"smiles": "CCOC(=O)C1CCN(C(=O)C2CCCN(S(=O)(=O)c3ccc(OC)c(Cl)c3)C2)CC1", "note": "(stereo not drawn)", "activation": "-2.55%"}
{"smiles": "CCCOc1ccc(Cl)cc1Nc1nc(NCCO)nc(N2CCCC2)n1", "activation": "0.98%"}
{"smiles": "COc1ccc2c(c1)C(C)=CC(C)(C)N2C(=O)CNCc1ccc2c(c1)OCO2", "activation": "-18.1%"}
{"smiles": "COc1cc(OC)c(OC)cc1CN1CCN(C(=O)c2cccc3ccccc23)CC1", "activation": "0.49%"}
{"smiles": "CCCCn1nc(C(=O)Nc2cccc(C(=O)NC3CC3)c2)c2ccccc2c1=O", "activation": "2.3%"}
{"smiles": "COCCN(C(=O)c1ccccc1F)c1c(N)n(Cc2ccccc2)c(=O)[nH]c1=O", "activation": "-0.11%"}
{"smiles": "CCOC(=O)c1cc(-c2sc(NC(=O)c3ccccc3)nc2C)n(CCO)n1", "activation": "-1.86%"}
{"smiles": "Cc1onc(-c2ccccc2)c1-c1nnc(COC(=O)c2ccc(N(C)C)cc2)o1", "activation": "-6.2%"}
{"smiles": "c1cnc(N2CCN(c3ccc4ccccc4n3)CC2)nc1", "activation": "-1.28%"}
{"smiles": "O=C(Nc1cc(=O)[nH]c2ncnn12)c1ccccc1Cl", "activation": "16.4% (active)"}
{"smiles": "CC(=O)OCCOCn1cnn2c(=O)c(Br)c(C)nc12", "activation": "1.26%"}
{"smiles": "Cc1cccnc1C(NC(=O)C1CCN(Cc2ccc(Cl)c(Cl)c2)CC1)c1ccc(Cl)cc1", "note": "(stereo not drawn)", "activation": "16.4% (active)"}
{"smiles": "COc1ccc(OCCCC(=O)OC(C)C(=O)Nc2ccccc2[N+](=O)[O-])cc1", "note": "(stereo not drawn)", "activation": "9.6%"}
{"smiles": "CC(=O)N1c2ccc(S(=O)(=O)N3CCC(C(=O)NCc4ccc(F)cc4)CC3)cc2CC1C", "note": "(stereo not drawn)", "activation": "5.7%"}
{"smiles": "COc1ccc(NC(=O)CSc2nc(SC)ns2)c(OC)c1", "activation": "0.26%"}
{"smiles": "CCOC(=O)Cc1cc(=O)[nH]c(=O)[nH]1", "activation": "-0.86%"}
{"smiles": "C[C@@H]1ON(C)[C@H]2C[C@H]3c4cc(N5CCN(C)CC5)ccc4CCN3C(=O)[C@@H]12", "activation": "29.5% (active)"}
{"smiles": "Cn1c2c(c(=O)n(C)c1=O)C(c1ccc(O)cc1)Nc1ccccc1O2", "note": "(stereo not drawn)", "activation": "27% (active)"}
{"smiles": "Cc1cccc(CN2CCN(C3CN(Cc4ccccc4)S(=O)(=O)C3)CC2)c1", "note": "(stereo not drawn)", "activation": "20.9% (active)"}
{"smiles": "Cc1ccccc1NC(=O)C1CCN(C(=O)NC2CCCCC2)CC1", "activation": "-2.36%"}
{"smiles": "CCCCn1c(N)c(N(CC(C)C)C(=O)CSc2ccc([N+](=O)[O-])cc2)c(=O)[nH]c1=O", "activation": "20.3% (active)"}
{"smiles": "CSc1ccc(NC(=O)N2CC(C)OC(C)C2)cc1", "note": "(stereo not drawn)", "activation": "-3.29%"}
{"smiles": "Nc1c(N(Cc2ccco2)C(=O)c2cccc(F)c2)c(=O)[nH]c(=O)n1Cc1ccccc1", "activation": "16.4% (active)"}
{"smiles": "O=C(c1cc2ccccc2o1)N1CCN(Cc2ccccc2)CC1", "activation": "-4.53%"}
{"smiles": "CCNC(=S)N(CCc1c(C)[nH]c2ccc(C)cc12)Cc1ccco1", "activation": "-4.57%"}
{"smiles": "O=Cc1cn(CCOc2ccc(F)cc2)c2ccccc12", "activation": "-3.3%"}
{"smiles": "CCOC(=O)/C=C/c1ccc(C(F)(F)F)cc1S(=O)(=O)NC(C)(C)C", "activation": "-0.74%"}
{"smiles": "N#Cc1c(NC(=O)C2CC(Cl)=CCC2C(=O)O)sc2c1CCCCC2", "note": "(stereo not drawn)", "activation": "5.86%"}
{"smiles": "Cc1oc2cc(Br)c(O)c(Br)c2c1C(=O)c1ccccc1", "activation": "16% (active)"}
{"smiles": "COc1ccccc1N1CC(C(=O)NCCN2C(=O)S/C(=C\\c3cccnc3)C2=O)CC1=O", "note": "(stereo not drawn)", "activation": "-0.83%"}
{"smiles": "COc1ccc(-c2nnc3n2CCCCC3)cc1", "activation": "-2.42%"}
{"smiles": "CSc1ncnc2c1ncn2CCCNCC(C)c1ccccc1", "note": "(stereo not drawn)", "activation": "-3.42%"}
{"smiles": "CC(C)Oc1ccccc1C(=O)NC(CO)C(=O)O", "note": "(stereo not drawn)", "activation": "21.6% (active)"}
